In PubChem BioAssay AID1159566 (Broad Institute, 2015):
Results with a measured potency or affinity are listed apart. The source made the active and inactive calls. No rule for the calls is given here.

assay: P. falciparum Dd2 growth inhibitors, dose response, SYBR Green, dry powder samples (AID 1159566); conditions: SYBR Green fluorescence; series mostly up to 19.5 µM

Structure (SMILES) | outcome
Cc1ccccc1-c1ccccc1[C@H]1[C@@H](C#N)N(C(=O)c2ccccc2)[C@@H]1CO | inactive
O=C(NC[C@@H]1CC[C@H]2[C@H](CN2Cc2cc(-c3ccccc3)on2)O1)c1ccc2c(c1)OCO2 | inactive
COc1cccc(C#Cc2ccc([C@H]3[C@@H](CO)N(C(=O)c4ccccn4)[C@H]3C#N)cc2)c1 | inactive
COc1ccc(S(=O)(=O)Nc2ccc3c(c2)CC(=O)N([C@@H](C)CO)C[C@H](C)[C@H](CN(C)S(=O)(=O)c2ccc(OC)cc2)O3)cc1 | inactive
C[C@@H]1CN([C@H](C)CO)C(=O)c2cccc(NC(=O)c3ccc(-c4nccs4)cc3)c2O[C@H]1CN(C)Cc1ccc(C(F)(F)F)cc1 | inactive
